Experimental data published in PubChem BioAssay (NCI).
The panel holds about 83,000 compounds, 20% with a hit somewhere; the sample as a whole holds those more often.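 Testing used 96-well plates and a 48-hour single-concentration exposure. Example: -40 means 40% of the starting cells died.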 A number with no mark means an inactive call. Activity calls are given as the source filed them.

test system: SK-MEL-5 melanoma; experiment: NCI-60 one-dose screen, 48 h (100 = growth as untreated, 0 = no growth, -100 = all killed); details: 10 µM unless noted
Description: Growth inhibition of the SK-MEL-5 human tumor cell line is measured as a screen for anti-cancer activity. Cells are grown in 96 well plates and exposed to the test compound for 48 hours. Compounds are tested at a single concentration, which is 10^-5 M for most compounds. The reported endpoint is percent growth (GI% or GIPRCNT), where numbers from 0 - 100% represent growth inhibition, and numbers from -100% - 0 represent cell death. For example, a value of 40 represents 60% growth inhibition. A value of 0 means no net growth occurred over the course of the experiment. A value of -40 indicates 40% of cells at the beginning of the experiment died by the end of the experiment. A value of -100 means all cells are dead at the end of the experiment.
NCI-60 Human Tumor Cell Lines Screen was performed using the standard one-dose NCI protocol, which is described in more detail at https://dtp.cancer.gov/discovery_development/nci-60/default.htm.
Compounds with GIPRCNT values below 10 were considered active. Activity score was based on GIPRCNT using the following formula: […]
Score is 0 for GIPRCNT values of 100 or above, 50 for GIPRCNT values of 0, and 100 for GIPRCNT values of -100.

| Structure (SMILES) | growth |
| --- | --- |
| O=C(N/N=C/c1ccccc1O)c1ccccc1Nc1ccnc(C(F)(F)F)c1 | -64.5% (active) |
| COc1ccc(CCNc2nc(SC)nc(-c3cccc([N+](=O)[O-])c3)c2C#N)cc1OC | 88.2% |
| O=C(/C=C/c1ccccc1)c1ccc(O)c(CN2CCN(c3cc4c(cc3F)c(=O)c(C(=O)O)cn4C3CC3)CC2)c1 | -42.1% (active) |
| CCN(CC)c1ccc(-c2cc(-c3cc(OC)c(OC)c(OC)c3)nc(N3CCOCC3)c2C#N)cc1 | -83.3% (active) |
| O=C(CN1C(=O)/C(=C/c2ccc(Cl)cc2)SC1=S)NCCCN1CCOCC1 | 95.7% |
| Oc1ccc(N=Cc2ccccc2O)cc1 | 92.3% |
| Cc1cc(C)c2nc3nc(C)cc(C)c3c(N)c2c1 | 26.8% |
| O=C1Nc2cc(-c3ccc(O)cc3)ccc2/C1=C/c1ccc[nH]1 | -17.3% (active) |
| NC(=O)c1cc(Cl)ccc1NC(=O)/C=C/c1ccccc1 | 5.23% (active) |
| O=C(Nc1cccc2[nH]c(C(F)(F)F)nc12)c1ccc(-n2cnnn2)cc1 | 87.2% |
| O=C1CC[C@H](c2ccc(O)c3c2C(=O)[C@@H]2O[C@@H]2C3=O)c2cccc(O)c21 | 92.6% |
| CCc1c(Nc2ccccc2C)nc(N)[nH]c1=O | 107% |
| N#Cc1c(N)n(CCNC(=O)c2ccccc2)c2nc3ccccc3nc12 | 132% |
| CSc1nc(NCCO)c(C#N)c(-c2cccc([N+](=O)[O-])c2)n1 | 97.2% |
| CC(C)(C)N1CCC1CN (stereo not given) | 136% |
| O=c1nc2oc3ccc4ccccc4c3cc-2s1 | 10.8% |
| C=C(C)C(=O)Nc1ccc(NC(C)C)cc1 | 134% |
| Cc1nn(-c2ccc(F)cc2)c2ncnc(Nc3ccc(NC(=O)Nc4ccc(Cl)c(C(F)(F)F)c4)cc3)c12 | 61.1% |
| C=C(C)[C@@H]1CC[C@]2(C(=O)OC)CC[C@]3(C)[C@H](CC[C@@H]4[C@@]5(C)C/C(=C/c6cccc(I)c6)C(=O)C(C)(C)[C@@H]5CC[C@]43C)[C@@H]12 | 99% |
| COc1ccc(C(=O)COc2ccc(/C=C3\Oc4ccc(OC)cc4C3=O)cc2)cc1 | 97.5% |

| Structure (SMILES) | growth |
| --- | --- |
| N#Cc1c(-c2ccc(Cl)cc2)nc(NN=Cc2ccco2)nc1N1CCOCC1 | 80.9% |
| COc1cccc(-c2nc3sccn3c2-c2ccnc(NCCNS(=O)(=O)c3ccc(F)cc3)c2)c1 | -53.1% (active) |
| O=[N+]([O-])c1ccccc1/C=N\NC(=S)N/N=C/c1ccccc1[N+](=O)[O-] | 59.1% |
| O=C(O)c1ccc(NC(=O)c2ccc(-c3cccc([N+](=O)[O-])c3)o2)cc1 | 101% |
| O=C1CSC(=S)N1CCc1ccc(O)cc1 | 97.1% |
| COc1cc(/C=C/C(=O)c2ccc(O)c(CN3CCN(c4cc5c(cc4F)c(=O)c(C(=O)O)cn5C4CC4)CC3)c2)cc(OC)c1OC | 64% |
| Cc1ccc(C2Oc3ccccc3C3CC(c4cccs4)=NN32)cc1 (stereo not given) | 96.3% |
| c1ccc(-c2cc3n4c(-c5ccccc5)nn(-c5ccccc5)c4cnc-3n2)cc1 | 70.5% |
| Cc1nc(/N=C(\N)NC(=O)Nc2cccc([N+](=O)[O-])c2)sc1C | 91.1% |
| COc1cc(-c2ccc3c(c2)NC(=O)/C3=C\c2ccc[nH]2)ccc1O | -27.5% (active) |
| COc1ccc(C(=O)/C=C/c2cccnc2Nc2cc(OC)c(OC)c(OC)c2)cc1 | 43% |
| C=C1c2nc3ccccc3n2C=C(c2cccc(Cl)c2)N1Cc1ccc(OC)cc1 | -31.1% (active) |
| C=CC(=O)Nc1cccc(Nc2nc(SC)nc(-c3cccc([N+](=O)[O-])c3)c2C#N)c1 | 55.2% |
| CCOC(=O)n1cc(-c2nonc2-c2cn(C)c3ncccc23)c2ccccc21 | 77.3% |
| O=C1NC(=S)N[C@H]1CC(=O)n1cnc2ccccc21 | 99.1% |
| COC(=O)[C@@H]1CCCN1C(=O)[C@@H]1CCCN1C(=O)[C@H](Cc1ccccc1)NC(=S)Nc1cc(C(F)(F)F)cc(C(F)(F)F)c1 | 86.4% |
| O=[N+]([O-])c1ccc(Nc2nc(NCCN3CCOCC3)ncc2[N+](=O)[O-])cc1 | 96% |
| Cc1cc(C)nc(SC2=C(Nc3cc(Cl)ccc3O)C(=O)N(Cc3ccccc3)C2=O)n1 | 49% [30 µM] |
| CCCCn1cnc2c(Sc3c([N+](=O)[O-])ncn3C)nc(N)nc21 | 103% |
| CSc1nc(Nc2cccc(NC(=O)/C(C#N)=C/c3c(Cl)cccc3Cl)c2)c(C#N)c(-c2cccc([N+](=O)[O-])c2)n1 | 49.6% |
